Here are results for 22 molecules from PubChem BioAssay (NCATS).

Test [1] can be described thus: Validation screen for small molecules that induce genotoxicity in human embryonic kidney (HEK293T) cells expressing luciferase-tagged ELG1 (AID 493106). Further: 0% is about no effect. In a few lines: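 ELG1-luciferase reporter readout (ONE-Glo, 30 min, room temperature) after 16 hr compound treatment at 37 °C of HEK293T cells at 2,000 per well. Rising luminescence flags genotoxic stress.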
Test [2] addresses ATPase family AAA domain-containing protein 5 (Homo sapiens) (UniProt Q96QE3). The test is described as follows: Validation screen for small molecules that inhibit ELG1-dependent DNA repair in human embryonic kidney (HEK293T) cells expressing luciferase-tagged ELG1 (AID 493107). Further: nearly all actives have a fitted effect of over 70% in size. Further: potency means the concentration at half of the fitted maximal effect. In a few lines:
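Luciferase read-out, ONE-Glo, 30 min at room temperature, follows 16 h co-exposure at 37 C of compound and the DNA-damaging agent 5-fluorouridine. Cells: HEK293T with ELG1-luciferase fusion, 2,000 per well, DMSO as vehicle.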

Test [3] in a line: qHTS for Inhibitors of Cell Surface uPA Generation: Validation Assay (AID 493164).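 Further: RAW 264.7 macrophage cells exposed to compound for 18 h; 0% is about no effect.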 The gist of the method: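 ATP-Lite luminescence read-out: ATP remains high when uPA activity-dependent LF translocation into the cytoplasm is blocked. RAW 264.7 cells, 18 h compound exposure at 37 C; 7-point titration, 2.45 nM to 38.3 uM final.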
A short description of test [4]: Validation screen for small molecules that induce DNA re-replication in SW480 colon adenocarcinoma cells (AID 504364). Further: 0% is about no effect. In a few lines:
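Image-based DNA content read-out: Hoechst stain 40 min, total nuclear fluorescence intensity (ex 405 nm, em 500-530 nm) after 48 h compound exposure of 250 SW480 cells/well at 37 C, 5% CO2, versus DMSO vehicle.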

In test [5] the target is Peptidyl-prolyl cis-trans isomerase NIMA-interacting 1 (Homo sapiens) (UniProt Q13526). The test is described as follows: qHTS Validation Assay to Find Inhibitors of Pin1 (AID 504536; active means well fitted inhibition curve with a large enough effect in the polarisation, with a control signal flat, not every such curve was filed as active; the % refers to the polarisation;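 further: 0% = full Pin1 enzyme wells and -100% = no-enzyme wells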). The gist of the method:
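Fluorescence polarization competition: compounds (titration) displace HiFluor-488-labeled Pin1-1b peptide from Pin1 (0.3 uM final) in pH 7.5 HEPES buffer with DTT, 10 min at room temperature; %Activity normalized to no-enzyme wells, curves fitted.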

Test [6] concerns the target Phosphoglycerate kinase, glycosomal (Trypanosoma brucei brucei) (UniProt P07378). The test is described as follows: qHTS Validation Assay to Find Inhibitors of Phosphoglycerate Kinase (AID 504547).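 Further: control wells lack PGK and mark full inhibition.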 In a few lines: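 In TEA buffer (100mM, pH 7.6) containing 5mM MgCl2 and 0.01% Tween-20, the GAPDH-coupled PGK reaction proceeded for 60 minutes at room temperature before a single luminescence reading using Kinase-Glo Plus.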

Test [7] has as its target phosphoglycerate mutase (Leishmania major) (UniProt Q4Q090). The test is described as follows: qHTS Validation Assay to Find Inhibitors of Phosphoglycerate Mutase (AID 504548). Further: series mostly up to about 58 µM; on the % scale 0 is the no-effect control and ±100 the full control effect. In a few lines:
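Lm PGAM 1.25nM final; 100 mM TEA pH 7.6, 5 mM MgCl2, 0.01% Tween-20; 45 min RT; Kinase-GloPlus, 10 min; end-point luminescence. Enzyme-free wells as negative controls.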

Test [8] has as its target Ubiquitin carboxyl-terminal hydrolase 1 (Homo sapiens) (UniProt O94782). The test is described as follows: Inhibitors of USP1/UAF1: Pilot qHTS (AID 504865). Further: nearly all actives have a fitted effect of over 35% in size. Further: potency means the concentration at half of the fitted maximal effect. The gist of the method:
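Deubiquitinase activity followed as kinetic rhodamine fluorescence release from 150 nM Ub-Rho. 1 nM USP1/UAF1 with compound, after 15 min room-temperature preincubation, in HEPES pH 7.8 buffer containing TCEP, EDTA, BSA and Tween-20.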

A short description of test [9]: qHTS for Inhibitors of ATXN expression: Validation of Cytotoxic Assay (AID 588349). Further: on the % scale 0 is the no-effect control and ±100 the full control effect. The gist of the method:
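Cytotoxicity counter-screen: ATP-based luminescent viability (CellTiter Glo) after 72 hr exposure of HEK293 cells to a compound titration at 37 degrees C.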

Test [10] deals with Thyrotropin-releasing hormone receptor (Homo sapiens) (UniProt P34981). The test is described as follows: qHTS for Small Molecule Agonists and Allosteric Enhancers of Human TRH Receptor: Validation Screen for Agonists (AID 493127;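 active means calcium activation more than 3 SD above the typical response in the agonist read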;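 further: intracellular calcium rise by fluo-8 fluorescence before TRH EC20 addition; 0% is about no effect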). The conditions noted are these: TRH receptor agonist cell assay; at 2 µM; hits give high values. In a few lines: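 Compound-evoked intracellular calcium release in fluo-8-loaded TRHR cells, read kinetically on FDSS (Ex 480/Em 530, 1 s/cycle) after 23 nL pintool transfer. Agonist phase preceded 10 nM TRH EC20 addition.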

A number with no mark means an inactive call. Inconclusive results are not listed. Calls of active or inactive are those of the source. Unless noted, the call rests on the fitted dose curve; in most records, active means well fitted curve in the direction sought with a large enough effect; inconclusive means small, poorly fitted or top-dose-only effect, or another doubt; inactive means no such curve, though single readings can be large; an effect the other way counts as inactive or inconclusive.

Chain of ATPase family AAA domain-containing protein 5 (Homo sapiens) (Q96QE3 whole entry, looked up, the tested form may be a part): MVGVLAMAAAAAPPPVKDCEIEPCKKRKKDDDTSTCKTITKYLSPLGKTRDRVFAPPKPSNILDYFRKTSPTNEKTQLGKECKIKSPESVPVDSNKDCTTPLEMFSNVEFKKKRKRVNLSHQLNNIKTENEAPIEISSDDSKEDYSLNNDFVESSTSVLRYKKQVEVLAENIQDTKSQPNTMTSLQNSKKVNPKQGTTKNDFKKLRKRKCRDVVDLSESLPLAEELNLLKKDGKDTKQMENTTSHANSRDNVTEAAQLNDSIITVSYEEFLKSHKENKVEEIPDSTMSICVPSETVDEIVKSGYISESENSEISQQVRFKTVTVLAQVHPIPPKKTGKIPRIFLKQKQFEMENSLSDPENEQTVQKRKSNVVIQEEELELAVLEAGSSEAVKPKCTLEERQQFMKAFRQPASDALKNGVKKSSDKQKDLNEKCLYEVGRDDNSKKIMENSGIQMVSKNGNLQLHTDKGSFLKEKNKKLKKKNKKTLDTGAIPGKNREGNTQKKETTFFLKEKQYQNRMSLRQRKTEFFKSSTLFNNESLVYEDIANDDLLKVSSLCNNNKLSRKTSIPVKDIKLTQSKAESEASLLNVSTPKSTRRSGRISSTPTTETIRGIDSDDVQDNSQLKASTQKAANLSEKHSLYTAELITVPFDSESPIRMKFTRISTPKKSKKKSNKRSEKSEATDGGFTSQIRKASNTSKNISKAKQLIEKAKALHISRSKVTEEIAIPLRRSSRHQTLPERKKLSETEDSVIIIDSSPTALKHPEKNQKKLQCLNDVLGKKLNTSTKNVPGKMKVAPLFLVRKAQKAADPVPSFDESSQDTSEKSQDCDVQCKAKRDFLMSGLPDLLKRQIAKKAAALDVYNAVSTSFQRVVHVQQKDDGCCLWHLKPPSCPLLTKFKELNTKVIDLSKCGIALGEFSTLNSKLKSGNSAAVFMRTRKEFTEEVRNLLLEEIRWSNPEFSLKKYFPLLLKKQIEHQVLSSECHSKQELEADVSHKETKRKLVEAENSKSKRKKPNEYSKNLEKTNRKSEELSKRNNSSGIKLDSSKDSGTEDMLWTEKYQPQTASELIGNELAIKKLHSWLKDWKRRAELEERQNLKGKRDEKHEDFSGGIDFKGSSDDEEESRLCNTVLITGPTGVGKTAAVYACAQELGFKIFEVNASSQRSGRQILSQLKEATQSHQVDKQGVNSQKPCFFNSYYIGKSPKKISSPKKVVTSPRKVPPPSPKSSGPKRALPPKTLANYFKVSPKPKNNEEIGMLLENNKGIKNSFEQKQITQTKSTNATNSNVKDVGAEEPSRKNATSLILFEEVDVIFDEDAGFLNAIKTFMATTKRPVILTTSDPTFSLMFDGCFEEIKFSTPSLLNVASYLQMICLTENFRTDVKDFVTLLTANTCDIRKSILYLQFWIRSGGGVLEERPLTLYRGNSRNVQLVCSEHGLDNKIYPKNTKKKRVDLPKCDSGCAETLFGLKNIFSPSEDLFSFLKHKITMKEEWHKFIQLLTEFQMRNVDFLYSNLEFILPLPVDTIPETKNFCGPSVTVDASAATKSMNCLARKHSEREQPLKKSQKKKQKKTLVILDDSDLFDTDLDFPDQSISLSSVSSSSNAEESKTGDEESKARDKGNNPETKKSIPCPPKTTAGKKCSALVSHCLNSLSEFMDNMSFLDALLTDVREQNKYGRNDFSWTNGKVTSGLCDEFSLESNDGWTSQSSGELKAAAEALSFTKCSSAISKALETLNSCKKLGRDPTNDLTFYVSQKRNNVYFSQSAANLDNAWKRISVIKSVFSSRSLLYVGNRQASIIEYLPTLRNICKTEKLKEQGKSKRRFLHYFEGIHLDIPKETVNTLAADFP
Chain of Ubiquitin carboxyl-terminal hydrolase 1 (Homo sapiens) (O94782 whole entry, looked up): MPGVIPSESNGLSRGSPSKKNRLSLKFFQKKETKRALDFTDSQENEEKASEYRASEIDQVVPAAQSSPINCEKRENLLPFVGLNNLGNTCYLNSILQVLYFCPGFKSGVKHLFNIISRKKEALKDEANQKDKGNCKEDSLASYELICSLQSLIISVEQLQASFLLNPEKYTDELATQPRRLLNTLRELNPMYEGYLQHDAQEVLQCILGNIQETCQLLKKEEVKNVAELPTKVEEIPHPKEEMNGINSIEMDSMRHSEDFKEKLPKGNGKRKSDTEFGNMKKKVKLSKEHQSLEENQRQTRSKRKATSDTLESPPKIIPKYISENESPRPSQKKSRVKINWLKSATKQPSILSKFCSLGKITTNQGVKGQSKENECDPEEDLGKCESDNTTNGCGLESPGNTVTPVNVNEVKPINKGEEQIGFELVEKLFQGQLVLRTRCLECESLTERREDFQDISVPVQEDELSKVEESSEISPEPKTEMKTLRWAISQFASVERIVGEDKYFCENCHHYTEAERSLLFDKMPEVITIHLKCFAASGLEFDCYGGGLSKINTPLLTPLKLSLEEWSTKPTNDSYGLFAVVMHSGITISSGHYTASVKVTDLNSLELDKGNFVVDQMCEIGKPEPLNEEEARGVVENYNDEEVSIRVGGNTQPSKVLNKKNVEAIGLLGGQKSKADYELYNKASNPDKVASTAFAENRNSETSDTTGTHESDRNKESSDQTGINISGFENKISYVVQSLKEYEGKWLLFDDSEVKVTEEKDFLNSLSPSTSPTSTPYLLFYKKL
Chain of phosphoglycerate mutase (Leishmania major) (Q4Q090 1-553): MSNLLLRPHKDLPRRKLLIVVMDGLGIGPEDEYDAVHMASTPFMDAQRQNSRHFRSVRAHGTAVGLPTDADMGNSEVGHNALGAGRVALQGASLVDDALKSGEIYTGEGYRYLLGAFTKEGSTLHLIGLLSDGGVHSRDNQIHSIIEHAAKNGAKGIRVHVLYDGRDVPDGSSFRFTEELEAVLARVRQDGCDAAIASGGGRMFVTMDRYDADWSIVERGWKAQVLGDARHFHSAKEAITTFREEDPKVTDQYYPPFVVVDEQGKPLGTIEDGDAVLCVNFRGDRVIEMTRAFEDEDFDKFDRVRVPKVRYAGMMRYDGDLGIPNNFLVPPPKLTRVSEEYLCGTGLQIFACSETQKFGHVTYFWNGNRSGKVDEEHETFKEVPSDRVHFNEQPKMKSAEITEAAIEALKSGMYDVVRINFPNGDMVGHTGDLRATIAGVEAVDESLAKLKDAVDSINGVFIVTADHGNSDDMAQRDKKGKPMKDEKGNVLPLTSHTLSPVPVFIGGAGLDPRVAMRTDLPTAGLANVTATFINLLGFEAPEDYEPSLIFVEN
Chain of Phosphoglycerate kinase, glycosomal (Trypanosoma brucei brucei) (P07378 whole entry, looked up): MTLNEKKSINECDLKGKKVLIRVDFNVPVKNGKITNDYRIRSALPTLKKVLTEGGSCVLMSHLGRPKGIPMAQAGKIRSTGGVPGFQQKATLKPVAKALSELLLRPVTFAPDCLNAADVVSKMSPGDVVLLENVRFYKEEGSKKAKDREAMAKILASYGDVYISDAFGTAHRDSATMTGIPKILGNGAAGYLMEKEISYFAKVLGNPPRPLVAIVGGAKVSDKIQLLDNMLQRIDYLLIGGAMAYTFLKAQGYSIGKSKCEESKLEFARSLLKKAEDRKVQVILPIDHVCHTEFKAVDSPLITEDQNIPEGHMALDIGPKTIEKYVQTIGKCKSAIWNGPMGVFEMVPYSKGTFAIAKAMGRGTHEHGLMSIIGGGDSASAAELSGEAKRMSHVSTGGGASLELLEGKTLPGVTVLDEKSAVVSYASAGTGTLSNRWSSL
Chain of Peptidyl-prolyl cis-trans isomerase NIMA-interacting 1 (Homo sapiens) (Q13526 whole entry, looked up): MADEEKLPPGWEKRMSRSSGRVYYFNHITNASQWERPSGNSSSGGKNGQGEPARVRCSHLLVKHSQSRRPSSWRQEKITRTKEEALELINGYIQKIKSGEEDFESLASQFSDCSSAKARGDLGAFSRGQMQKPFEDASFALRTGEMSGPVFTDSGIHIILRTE
Chain of Thyrotropin-releasing hormone receptor (Homo sapiens) (P34981 whole entry, looked up): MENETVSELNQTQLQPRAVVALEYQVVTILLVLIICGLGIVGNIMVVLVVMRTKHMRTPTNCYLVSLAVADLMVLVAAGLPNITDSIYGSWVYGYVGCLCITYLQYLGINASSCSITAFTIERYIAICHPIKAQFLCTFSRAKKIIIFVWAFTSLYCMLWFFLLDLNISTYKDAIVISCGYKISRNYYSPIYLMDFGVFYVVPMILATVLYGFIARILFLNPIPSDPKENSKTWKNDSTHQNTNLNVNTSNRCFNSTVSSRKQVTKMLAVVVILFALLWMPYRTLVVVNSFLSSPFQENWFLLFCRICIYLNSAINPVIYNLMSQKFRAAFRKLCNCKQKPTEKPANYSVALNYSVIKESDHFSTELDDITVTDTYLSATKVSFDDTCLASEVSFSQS

`C[N+](C)(C)CCO`: the result in [1], in test [3], in test [4], in [5], in [6] and in test [7] was inactive. In addition, the molecule was called inactive in test [9]. The Potency result in [2] and in test [8] was “inactive” in each case.
In the case of `COc1cccc2c1[C@@H]1CN(CCCCn3c(=O)[nH]c4c(sc5ncc(-c6ccccc6)nc54)c3=O)C[C@@H]1CO2`, the outcome in test [1], in test [3], in test [4], in [5], in test [6] and in test [7] was inactive. Besides, in [2], the Potency is 23.1 µM (active). Also, the activation in [10] is 0.5%. Moreover, in [8], the Potency entry was “inactive”.
Consider `OC(CCCN1CCCCC1)(c1ccccc1)c1ccccc1`, for which the Potency entry in test [8] was “inactive”.
For the molecule `CC(C)N(CCC(=O)c1ccc2ccccc2c1)Cc1ccccc1`, the molecule was called inactive in test [1], in test [3], in test [4], in test [5] and in test [6]. Moreover, in [10], the activation is 3.12%.
For the molecule `O=[N+]([O-])c1ccc(-c2nc(-c3ccc(F)cc3)c(-c3ccncc3)[nH]2)cc1`, the result in [1], in [3], in test [4], in test [6], in [7] and in test [9] was inactive. Besides, in [10], the activation was 4.88%.
Turning to `Cc1nn(-c2ccccc2)c(C)c1/C=N/N1CCN(Cc2ccccc2)CC1`, the result in test [1], in [3], in [5], in test [6], in [7] and in [9] was inactive.
`Nc1ncnc2n[nH]c(Nc3ccc(F)cc3)c12`: the outcome in [1], in [3], in test [5], in [6], in test [7] and in test [9] was inactive. In addition, the Potency entry in [8] was “inactive”.
Turning to `CCCCCCCCCCCCCC[N+](C)(C)C`, in test [8], the Potency was 50.1 µM (active).
As for `O=C1NC(=O)/C(=C/c2ccc3c(c2)OC(F)(F)O3)S1`, the molecule was classed as inactive in test [3], in test [5], in [6], in test [7] and in [9]. Moreover, in test [8], the Potency result is “inactive”.
As for `N[C@@H](Cn1ccc(=O)c(O)c1)C(=O)O`, the outcome in test [1], in test [3], in [5], in test [6], in test [7] and in [9] was inactive. Moreover, the Potency entry in [2] and in [8] was “inactive” throughout.
For the molecule `C[C@]12CCC(=O)C=C1CC[C@@H]1[C@@H]2[C@@H](O)C[C@@]2(C)[C@H]1CC[C@]2(O)C(=O)COC(=O)CCC(=O)O`, the activation in [10] is -0.0625%. In addition, the molecule was called inactive in test [4].
In the case of `O=C1NC(c2cccc([N+](=O)[O-])c2)=CCN1c1ccccc1O`, the call in test [1], in test [3], in [4], in test [5], in test [6] and in test [7] was inactive. In test [9], the result was inactive. The Potency entry in [2] and in test [8] was “inactive” throughout. Moreover, the activation in [10] was 1.25%.
Consider `O=S(=O)(O)c1ccc2nc(-c3ccccc3)[nH]c2c1`, for which the Potency entry in test [8] was “inactive”.
On to `COc1ccccc1N1CCN(CCN2C(=O)CC3(CCCC3)CC2=O)CC1`, for which the outcome in test [1], in test [3], in [4], in test [5], in test [6] and in test [7] was inactive. In addition, in test [9], the result was inactive. Also, the Potency entry in [2] and in test [8] was “inactive” each time. In addition, the activation in [10] was 2.31%.
For the molecule `NC(N)=NCCCCN=C(N)N`, the result in test [1], in test [3], in [4], in [5], in test [6] and in test [7] was inactive. In addition, the molecule was called inactive in test [9]. Further, the Potency result in test [2] and in [8] was “inactive” throughout. The activation in test [10] was 0.938%.
Regarding `C1N2CN3CN1CN(C2)C3`, the Potency entry in [8] was “inactive”.
For the molecule `Clc1ccc2c(c1)N=C(N1CCNCC1)c1ccccc1N2`, the molecule was called inactive in test [1], in [3], in [5], in test [6] and in [7]. Further, in [2], the Potency result was “inactive”.
Consider `Cn1cnc2c(NCc3ccccc3)nc(NCCO)nc21`, for which the result in test [1], in [3], in test [4], in test [5], in test [6] and in [7] was inactive. For the same molecule, in test [9], the molecule was called inactive. Also, the Potency entry in [2] and in test [8] was “inactive” in each case. Moreover, the activation in test [10] is 0.188%.
For the molecule `Brc1ccc([C@H]2CN3CCSC3=N2)cc1`, the molecule was called inactive in test [1], in test [3], in test [4], in [6], in [7] and in test [9]. For the same molecule, the Potency entry in [2] and in test [8] was “inactive” in each case. Besides, in [10], the activation was -2.94%.
As for `COC(=O)C1=CO[C@@H](O)[C@@H]2C(CO)=CC[C@H]12`, the molecule was called inactive in test [1], in [3], in [5], in [6], in test [7] and in test [9]. Further, the Potency result in test [2] and in test [8] was “inactive” each time.
In the case of `CN(C)c1cc2c(Nc3ccc4c(cnn4Cc4ccccc4)c3)ncnc2cn1`, the call in test [1], in test [3], in [5], in [6] and in test [7] was inactive. In addition, the activation in [10] was 2.12%.
`CCN(CC)CCNC(=O)c1ccc(NS(C)(=O)=O)cc1`: the outcome in test [1], in [3], in test [5], in [6], in test [7] and in [9] was inactive. Also, the Potency result in test [2] and in [8] was “inactive” each time.
